Reference: the supplement of paper PMC5919970
Structures can show the parent of a compound that is named as a salt. Whole data set: some 2,000 compounds, median “fractional viability relative to vehicle” near 0.91, cut for the lowest 2% near 0.045. The full list was thinned out, with the lowest values kept by preference.

Tested on: TYKNU
Assay: fractional viability relative to vehicle; TYKNU is a high-grade serous ovarian cancer line; higher = less growth inhibition
Conditions: 72 h
Method in brief: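 TYKNU control cells or lentiCRISPRv2 knockout derivatives were seeded at 500 cells per well into drug-stamped 384-well plates holding a ~2100-compound library at 2 or 10 μM, in duplicate. Cells were grown at 37 °C in 5% CO2 in RPMI 1640 with 10% FBS, and drug treatment lasted 72 h. Viability was read by Cell Titer Glo luminescence. Duplicate treatment wells were averaged and normalised to duplicate control wells from the same plate position.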

[1] = 2uM, genotype: DNM1L knockout (sgDNM1L #1)
[2] = 2uM, genotype: sgCTRLA1 (non-targeting control)
[3] = 10uM, genotype: DNM1L knockout (sgDNM1L #1)
[4] = 10uM, genotype: sgCTRLA1 (non-targeting control)

Row | SMILES | fractional viability [1] | fractional viability [2] | fractional viability [3] | fractional viability [4]
1 | OCc1ccc(O[C@@H]2O[C@H](CO)[C@@H](O)[C@H](O)[C@H]2O)cc1 [Gastrodin] | 0.926 | 1.16 | 0.853 | 1.06
2 | COc1ccc(-c2nc3cc(C4=NNC(=O)CC4C)ccc3[nH]2)cc1 (centres undefined) [Pimobendan] | 1.1 | 1.05 | 0.55 | 0.472
3 | CN1C(C(=O)Nc2ccccn2)=C(O)c2sc(Cl)cc2S1(=O)=O [Lornoxicam] | 1.04 | 1.22 | 0.894 | 0.996
4 | Cc1cc(N2CCOCC2)cc2[nH]c(-c3c(NC[C@@H](O)c4cccc(Cl)c4)cc[nH]c3=O)nc12 | 0.488 | 0.845 | 0.35 | 0.472
5 | C=C1C(=O)O[C@@H]2/C=C(\C)CC/C=C(\C)CC[C@@H]12 [Costunolide] | 0.946 | 1.05 | 0.226 | 0.249
6 | C=C1C(=O)O[C@H]2[C@H]1CC/C(C)=C/CC[C@@]1(C)O[C@@H]21 [(-)-Parthenolide] | 0.336 | 0.595 | 0.0299 | 0.0264
7 | CN(C)CCc1c[nH]c2ccc(CS(=O)(=O)N3CCCC3)cc12 [Almotriptan Malate] | 1.02 | 1.18 | 0.947 | 1.02
8 | CC(C)(O)CC[C@@H](O)[C@](C)(O)[C@H]1CC[C@@]2(O)C3=CC(=O)[C@@H]4C[C@@H](O)[C@@H](O)C[C@]4(C)[C@H]3CC[C@]12C [20-Hydroxyecdysone] | 1.04 | 1.1 | 0.84 | 1.02
9 | COc1cc2nc(N3CCCN(C)CC3)nc(NC3CCN(Cc4ccccc4)CC3)c2cc1OC | 0.474 | 0.548 | 0.0331 | 0.0181
10 | COc1cc(OC)c(C(=O)CCCN2CCCC2)c(OC)c1 [Buflomedil HCl] | 0.912 | 1.1 | 0.825 | 1.03
11 | COc1cc2nc(N3CCN(C(=O)C4COc5ccccc5O4)CC3)nc(N)c2cc1OC (centres undefined) [Doxazosin Mesylate] | 1.18 | 1.11 | 1.07 | 0.931
12 | COc1cc2nc(N3CCN(C(=O)C4CCCO4)CC3)nc(N)c2cc1OC (centres undefined) [Terazosin HCl] | 1.17 | 1.16 | 1.07 | 0.97
13 | COC(=O)c1ccc2c(c1)[nH]c1ncnc(NCCCN3CCCCC3)c12 | 0.884 | 1.05 | 0.929 | 0.811
14 | COc1cc(Nc2c(C#N)cnc3cc(OCCCN4CCN(C)CC4)c(OC)cc23)c(Cl)cc1Cl [Bosutinib (SKI-606)] | 0.41 | 0.574 | 0.138 | 0.111
15 | COc1cc2nc(N3CCCC3)nc(NCCCCCN3CCCC3)c2cc1OC | 0.426 | 0.543 | 0.0312 | 0.0156
16 | COc1cc2c(NC3CCN(CC4CCCCC4)CC3)nc(N3CCCN(C(C)C)CC3)nc2cc1OCCCN1CCCCC1 | 0.657 | 0.723 | 0.0227 | 0.00884
17 | c1coc(CNc2ncnc3[nH]cnc23)c1 [Kinetin] | 1.01 | 1.01 | 0.361 | 0.431
18 | Cc1nn(C)c2c1C(c1ccc(C(F)(F)F)cc1)C(C#N)=C(N)O2 (centres undefined) | 0.924 | 1.08 | 0.886 | 0.86
19 | OC(CN1CCN(c2cccc(Cl)c2)CC1)C(c1ccccc1)c1ccccc1 (centres undefined) | 0.96 | 1.02 | 0.831 | 1.05

Row | SMILES | fractional viability [1] | fractional viability [2] | fractional viability [3] | fractional viability [4]
20 | Cc1cc(C(O)=C2C(=O)C(=O)N(CCCN3CCOCC3)C2c2ccncc2)ccc1OCc1ccccc1 (centres undefined) | 0.77 | 0.984 | 0.802 | 0.726
21 | NC(=O)C(c1ccccc1)(c1ccccc1)[C@@H]1CCN(CCc2ccc3c(c2)CCO3)C1 [Darifenacin HBr] | 0.951 | 1.21 | 0.794 | 0.953
22 | C=C[C@]1(C)C[C@@H](OC(=O)CSC(C)(C)CNC(=O)[C@H](N)C(C)C)[C@]2(C)[C@H](C)CC[C@]3(CCC(=O)[C@H]32)[C@@H](C)[C@@H]1O [Valnemulin HCl] | 0.403 | 0.236 | 0.385 | 0.238
23 | COc1ccc(C(=O)CC2(O)C(=O)Nc3c(Cl)ccc(Cl)c32)cc1 (centres undefined) | 0.264 | 0.243 | 0.175 | 0.186
24 | CCN1CCN(Cc2ccc(C(=O)Nc3ccc(C)c(Oc4ccc5c(c4)CC(=O)N5)c3)cc2C(F)(F)F)CC1 | 0.704 | 0.758 | 0.477 | 0.756
25 | Cc1ccc(C(=O)Nc2ccc(CN3CCN(C)CC3)c(C(F)(F)F)c2)cc1C#Cc1cnc2[nH]ncc2c1 | 0.214 | 0.169 | 0.0362 | 0.0116
26 | Cc1ccc(NC(=O)c2ccc(CN3CCN(C)CC3)cc2)cc1Nc1nc(-c2cccnc2)cs1 [Masitinib (AB1010)] | 1.29 | 1.09 | 0.779 | 0.775
27 | Cc1ccc(NC(=O)c2ccc(CN3CC[C@H](N(C)C)C3)c(C(F)(F)F)c2)cc1Nc1nccc(-c2cncnc2)n1 [Bafetinib (INNO-406)] | 0.684 | 0.569 | 0.0871 | 0.0998
28 | Cc1ccc(C(=O)Nc2ccc(CN3CCN(C)CC3)c(C(F)(F)F)c2)cc1C#Cc1cnc2cccnn12 | 0.227 | 0.185 | 0.0344 | 0.0177
29 | Cc1ccc(NC(=O)c2ccc(CN3CCN(C)CC3)cc2)cc1Nc1nccc(-c2cccnc2)n1 [Imatinib Mesylate (STI571)] | 1.08 | 1.12 | 0.599 | 0.612
30 | Cc1ccc(NC(=O)c2ccc(CN3CCN(C)CC3)cc2)cc1Nc1nccc(-c2cccnc2)n1 [Imatinib (STI571)] | 1.18 | 1.1 | 0.839 | 0.867
31 | CC(C)n1nc(-c2ccc3oc(N)nc3c2)c2c(N)ncnc21 | 0.194 | 0.191 | 0.181 | 0.171
32 | Cc1nc(N(C)C(=O)Cc2ccc(-c3ccccn3)cc2)sc1S(N)(=O)=O [Pritelivir (BAY 57-1293)] | 0.897 | 0.947 | 0.855 | 0.818
33 | COc1cccc(C=NCCN=Cc2cccc(OC)c2[O-])c1[O-].[Cl-].[Mn+3] | 0.805 | 0.978 | 0.756 | 0.897
34 | Cc1nc2ccc(-n3ncc(C(=O)c4cc5ccccc5[nH]4)c3N)cc2[nH]1 | 0.935 | 0.923 | 0.958 | 0.819
35 | Cc1ccc(NC(=O)C2(c3ccc4c(c3)OC(F)(F)O4)CC2)nc1-c1cccc(C(=O)O)c1 [VX-809 (Lumacaftor)] | 0.94 | 1.12 | 0.933 | 1.06
36 | CCO[C@@H]1OC(=O)C[C@@H]1NC(=O)[C@@H]1CCCN1C(=O)[C@@H](NC(=O)c1ccc(N)c(Cl)c1)C(C)(C)C | 0.968 | 1.18 | 0.898 | 1.09
37 | CCC1C/C(=C\c2cccnc2)C(=O)/C(=C/c2cccnc2)C1 (centres undefined) | 0.104 | 0.0876 | 0.0563 | 0.0253
38 | COc1cc2c(cc1OC)[C@@H]1Cc3ccc(OC)c(OC)c3CN1CC2 [Rotundine] | 1.17 | 1.06 | 1.18 | 1.01

Row | SMILES | fractional viability [1] | fractional viability [2] | fractional viability [3] | fractional viability [4]
39 | CC[C@]12C=CCN3CC[C@@]4(c5cc([C@@]6(C(=O)OC)C[C@@H]7C[C@@H](C(C)(F)F)CN(Cc8c6[nH]c6ccccc86)C7)c(OC)cc5N(C)[C@H]4[C@@](O)(C(=O)OC)[C@@H]1OC(C)=O)[C@@H]32 [Vinflunine Tartrate] | 0.191 | 0.144 | 0.142 | 0.114
40 | O=C(CCCCCN1C(=O)c2cccc3cccc(c23)C1=O)NO [Scriptaid] | 0.411 | 0.51 | 0.108 | 0.109
41 | O=C(O)C1=C[C@@H](O)[C@@H](O)[C@H](O)C1 [Shikimic Acid] | 0.996 | 1.17 | 0.84 | 1.06
42 | COCC[n+]1c2c(n(Cc3cnccn3)c1C)C(=O)c1ccccc1C2=O [YM155 (Sepantronium Bromide)] | 0.0411 | 0.0393 | 0.0214 | 0.0241
43 | COc1cc2ncnc(Sc3nnc(C)s3)c2cc1OC | 0.747 | 0.866 | 0.0591 | 0.0581
44 | O=C(C[S+]([O-])Cc1ccco1)NC/C=C\COc1cc(CN2CCCCC2)ccn1 (centres undefined) [Lafutidine] | 1 | 1.2 | 0.826 | 1.06
45 | O=C([O-])c1ccccc1O.[Na+] [Sodium salicylate] | 1.08 | 1.09 | 0.913 | 1.03
46 | CN1CCN(c2ccc3nc(-c4c(N)c5c(F)cccc5[nH]c4=O)[nH]c3c2)CC1 [Dovitinib (TKI258) Lactate] | 0.398 | 0.423 | 0.0366 | 0.0252
47 | CN1CCN(c2ccc3nc(-c4c(N)c5c(F)cccc5[nH]c4=O)[nH]c3c2)CC1 [Dovitinib (TKI-258, CHIR-258)] | 0.523 | 0.465 | 0.119 | 0.0963
48 | O=C(O)c1ccc(N2C(=O)/C(=C\c3ccc(-c4ccc([N+](=O)[O-])cc4)o3)C=C2c2ccccc2)cc1 | 0.851 | 0.873 | 0.899 | 0.776
49 | O=c1ncccn1[C@@H]1O[C@H](CO)[C@@H](O)[C@H]1O [Zebularine] | 0.97 | 1.06 | 0.676 | 0.938
50 | O=C(Nc1ccccc1)N1CCN(c2nc(-c3ccccc3)ns2)CC1 | 1.06 | 1.14 | 0.828 | 0.976
51 | COc1cc2c(Oc3ccc(NC(=O)C4(C(=O)Nc5ccc(F)cc5)CC4)cc3F)ccnc2cc1OCCCN1CCOCC1 | 0.628 | 0.631 | 0.0524 | 0.0418
52 | COc1cc2c(Nc3ccc(NC(=O)c4ccccc4)cc3)ncnc2cc1OCCCN1CCOCC1 | 0.862 | 0.959 | 0.266 | 0.22
53 | COc1cc2nccc(Oc3ccc(NC(=O)C4(C(=O)Nc5ccc(F)cc5)CC4)cc3)c2cc1OC | 1.15 | 1.17 | 0.615 | 0.64
54 | CCN(C(=O)c1c(O)c2c(Cl)cccc2n(C)c1=O)c1ccccc1 [Laquinimod] | 1.22 | 1.14 | 0.958 | 1.08
55 | CC[C@H](Nc1ncnc2[nH]cnc12)c1nc2cccc(F)c2c(=O)n1-c1ccccc1 [CAL-101 (Idelalisib, GS-1101)] | 0.947 | 1.11 | 0.863 | 0.971
56 | CN(C)CC(=O)Nc1ccc2[nH]c(=O)c3ccccc3c2c1 | 0.84 | 1.06 | 0.74 | 1.03
